From PubChem BioAssay AID1794844 (National Center for Advancing Translational Sciences (NCATS), 2023)
The campaign covered roughly 2,800 compounds. Fewer than 10 were called active. About 7% were inconclusive and are not listed. The call rests on the fitted dose curve; in most records, active means well fitted inhibition curve with a large enough effect; inconclusive means small, poorly fitted or top-dose-only effect; inactive means no such curve, though single readings can be large or run the other way. A selection follows. Where a call stands in place of a potency, no number is given.
Potency means the concentration at half of the fitted maximal effect.

Each compound was assayed against Metallo-beta-lactamase type 2 (Klebsiella pneumoniae) (UniProt C7C422) (assay: qHTS to identify inhibitors of the New Delhi Metallo-beta-lactamase (NDM): Nitrocefin screen against the machine-based learning selections.). Conditions: NDM-1 enzyme, nitrocefin hydrolysis, absorbance 485 nm; series mostly up to 38.4 µM.
Sequence of Metallo-beta-lactamase type 2 (Klebsiella pneumoniae) (C7C422 whole entry, looked up): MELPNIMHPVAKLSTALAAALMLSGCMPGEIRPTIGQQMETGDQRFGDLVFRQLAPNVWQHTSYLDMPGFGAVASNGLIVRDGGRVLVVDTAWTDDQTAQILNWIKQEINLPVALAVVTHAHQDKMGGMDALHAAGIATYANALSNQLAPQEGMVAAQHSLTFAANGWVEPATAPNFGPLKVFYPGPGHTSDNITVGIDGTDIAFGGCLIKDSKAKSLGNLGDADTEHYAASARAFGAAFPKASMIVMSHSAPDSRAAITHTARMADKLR
Text: Assay Submitter (PI): James Inglese Ph.D., Patricia Dranchak Ph.D., Mahesh Aitha Ph.D. Assay Development and Screening Technology Laboratory (ADST) National Center for Advancing Translational Sciences (NCATS), Rockville, MD National Institute of Health (NIH), Bethesda, Maryland The metallo-beta-lactamases (MBL) are a main antibiotic resistance mechanism evolved by bacteria. There is an urgent clinical need for MBL inhibitors to mitigate this growing threat. To support a machine-based learning study, qHTS has been used to experimentally test inhibitors identified by prediction tools.
PROTOCOL TABLE (as described by Inglese et al., 2007) SEQUENCE No. (e.g., 1, 2, 3, etc.); […] (e.g., enzyme, Incubation, Reagent, etc.); VALUE; DESCRIPTION Primary Screen 1; NDM-1; 4 uL of 3 nM enzyme [2 nM final] in 50 mM HEPES (pH 7.0), 1 uM […], 0.01% Tween20; Use BioRaptr to dispense into two sets of Aurora black, clear bottom high base 1536-well plates 2; Compounds; 23 nL; Use Pin Tool (Wako) to transfer DMSO control and library compounds in DMSO 3; Incubate; >30 min 4a; Reagent; 2 uL of 50 uM nitrocefin [16.7 uM final] to one set of assay plates 4b; Reagent; 2 uL of 150 uM meropenem [50 uM final] to second set of assay plates 5a; Incubate; 15 min 5b; Incubate; 30 min 6a; Detector; Absorbance at 485 nm (bandwidth = 5 nm, 25 flashes/well) on Tecan Infinity 6b; Detector; Absorbance at 300 nm (bandwidth = 5 nm, 25 flashes/well) on Tecan Infinity NOTES (numbers refer to sequence above) 1; Column 1 of each plate received assay buffer without enzyme and columns 2-48 received enzyme for a final assay concentration of 2 nM. 2; Control plate contained DMSO in columns 1, 2, 3, and 4. 3; Compound interaction with enzyme. 4; Nitrocefin and meropenem substrates were prepared in the same assay buffer as step 1 for a final assay concentration of 16.7 uM and 50 uM, respectively, and added to all wells across respective sets of assay plates. 5; Default reader settings were applied for absorbance read at 485 nm (nitrocefin) or 300 nm (meropenem), bandwidth = 5 nm, 25 flashes/well. References: Inglese J, Shamu CE, Guy RK. 2007. Reporting data from high-throughput screening of small-molecule libraries. Nat Chem Biol. doi:10.1038/nchembio0807-438 Yasgar A, Shinn P, Jadhav A, Auld D, Michael S, Zheng W, Austin CP, Inglese J, Simeonov A. 2008. Compound Management for Quantitative High-Throughput Screening. J Lab Autom 13:79 - 89. doi:10.1016/j.jala.2007.12.004
For COc1ccc(-c2cc(N3CCCN(C(=O)c4cnccn4)CC3)n[nH]2)cc1, the Potency was “inactive”.
For Cc1cnn(Cc2cc(C(=O)N3CCCCCC3c3nnc(-c4ccccc4)o3)no2)c1 (stereo not drawn), the Potency was “inactive”.
CS(=O)(=O)N1CCC(C2CCN(C(=O)Cc3cccc(F)c3)C2)CC1 (stereo not drawn) was tested, and the Potency was “inactive”.
Cc1cccc(Cl)c1NC(=O)N1CCC2(CC1)C(C(=O)O)CC(=O)N2C (stereo not drawn) was tested, and the Potency was “inactive”.
With Cc1ccc(-n2nc(C)c([C@@H]3C=C[C@@H](NCc4cccc(C#N)c4)C3)c2C)cc1Cl the Potency was “inactive”.
For Cc1cccc(CN2CCCC3(CCN(Cc4cccc(O)c4)C3)C2)c1 (stereo not drawn), the Potency was “inactive”.
For Cc1ccccc1C1CCCN1Cc1ncccc1C(=O)O (stereo not drawn), the Potency was 13.4 µM (active).
In the case of CC(=O)N1CCN(c2cc(-c3noc([C@@H]4CCCN4Cc4ccccc4C)n3)ccn2)CC1, the Potency is reported as “inactive”.
CC(C)C(=O)N[C@H]1[C@H](O)[C@H](O)C[C@@H]1c1cccnc1 was tested, and the Potency was “inactive”.
With CNC(=O)[C@H]1C[C@H](Oc2cccnc2)CN1S(=O)(=O)c1ccc(OC)cc1 the Potency was “inactive”.
For N#Cc1cccc(CN2CCOC[C@H]2c2ncc(-c3ccccc3)[nH]2)c1, the Potency was “inactive”.
For O=c1c2nc(NCc3cccs3)ccc2ncn1Cc1ccccc1, the Potency was “inactive”.
With CC(C)(O)C#Cc1ccc(C(=O)N2CCC(O)(c3ccccn3)CC2)cc1 the Potency was “inactive”.
With O=C(NCc1ccc2c(c1)OCO2)C1CCN(c2cn[nH]c(=O)c2)C1 (stereo not drawn) the Potency was “inactive”.
In the case of CC(C)C[C@@H]1N[C@H](C(=O)NCCOc2ccccc2)Cc2c[nH]c3cccc1c23, the Potency is reported as “inactive”.
In the case of O=C(c1ccc(Cn2cnnn2)cc1)N1CCC2(CC1)[C@H](O)C[C@@H]2OCCO, the Potency is reported as “inactive”.
For Cc1ccc(C(=O)N2CCN(c3nnc4cccc(C)n34)CC2)cc1F, the Potency was “inactive”.
For CC[C@H]1CN(C(=O)NC(C)C)CC[C@H]1CC(=O)N(C)CCC#N, the Potency was “inactive”.
CN1CCOc2c(C(=O)NCCC(N)=O)cc(-c3ccccc3O)cc21 was tested, and the Potency was “inactive”.
Cc1noc2c(-c3cccc(O)c3)cc(-c3cccs3)nc12 was tested, and the Potency was “inactive”.
In the case of CCc1noc([C@@H]2CC(F)(F)CN2C(=O)c2ccoc2C)n1, the Potency is reported as “inactive”.
For COCCNC(=O)C[C@@H]1O[C@H](CNC(=O)c2cccc(F)c2)[C@@H](O)[C@H]1O, the Potency was “inactive”.
Cn1ccc2c(C(=O)N[C@H](c3cccs3)C3CC(O)C3)cccc21 (stereo partly drawn) was tested, and the Potency was “inactive”.
O=C(N[C@H]1[C@H](O)[C@H](O)C[C@@H]1c1cccnc1)c1ccccn1 was tested, and the Potency was “inactive”.
In the case of CC[C@H]1CN(C(C)=O)CC[C@H]1CC(=O)NC(C)C, the Potency is reported as “inactive”.
O=C1C(c2ccccc2)CC2(CCN(c3cnccn3)CC2)CN1C1CC1 (stereo not drawn) was tested, and the Potency was “inactive”.
For Cc1noc2c(-c3cccnc3)cc(-c3cccs3)nc12, the Potency was “inactive”.
CC(C)=CC(=O)N1CC[C@H](NC(=O)Nc2ccc(F)cc2F)[C@H]1C(=O)N[C@@H](Cc1cccs1)C(N)=O was tested, and the Potency was “inactive”.
With Cc1nn2cc(CCNCC3(O)CNCCOC3)nc2s1 (stereo not drawn) the Potency was “inactive”.
With COc1ccccc1C(O)c1nc(Nc2ccc(Cl)cc2)n[nH]1 (stereo not drawn) the Potency was “inactive”.
Cc1cnc(C(=O)N2CCC(N3C(=O)C4(CCCC4)C3c3ccccc3)CC2)cn1 (stereo not drawn) was tested, and the Potency was “inactive”.
COc1cccc(NC(=O)O[C@@H]2CC[C@]3(C)C(CC[C@@H](O)[C@H]3CC(=O)N3CCCC3)[C@]2(C)CO)c1 (stereo partly drawn) was tested, and the Potency was “inactive”.
For CC(=O)N1CCN(C(=O)C[C@@H]2c3nc(NC(=O)C4CCCCC4)sc3C[C@@H]3[C@](C)(CO)[C@H](O)CC[C@]32C)CC1, the Potency was “inactive”.
COCCNC(=O)c1ccc2c(c1)N(C)C(CC(=O)Nc1ccc(N)nc1)CO2 (stereo not drawn) was tested, and the Potency was “inactive”.
For COc1ccccc1C(O)c1nc(Nc2ccc(C(C)C)cc2)n[nH]1 (stereo not drawn), the Potency was “inactive”.
In the case of CCc1ncc(C(=O)N2CCN(c3ccc(Cl)c(Cl)c3)CC2)cn1, the Potency is reported as “inactive”.
In the case of CCCS(=O)(=O)N1CCC(Cc2nc(-c3cccnc3)n[nH]2)C1 (stereo not drawn), the Potency is reported as “inactive”.
Cc1cc(Cn2cc3c4c(cccc42)[C@H](CC(C)C)N[C@H](C(=O)N2CCN(C)CC2)C3)no1 was tested, and the Potency was “inactive”.
Cc1ccc2c(n1)N(C)[C@H](CO)CCN(Cc1cccnc1)C2 was tested, and the Potency was “inactive”.
CC(O)c1cc2n(n1)CCN(C1CCN(C(=O)c3cnccn3)CC1)C2 (stereo not drawn) was tested, and the Potency was “inactive”.
CCCNC(=O)NC[C@H]1O[C@@H]2C[C@@H](CC(=O)N3CCC(F)(F)C3)O[C@@H]2[C@@H]1O was tested, and the Potency was “inactive”.
With COc1ncccc1C(=O)N1CCc2c(nc(-c3cccnc3)[nH]c2=O)C1 the Potency was “inactive”.
In the case of COCCNC(=O)[C@@H]1CCC[C@@H](NC(=O)C2CC2)CN(C)C(=O)C1, the Potency is reported as “inactive”.
For CN1C(=O)C(c2ccccc2)CC12CCN(C(=O)c1cccc(F)c1)CC2 (stereo not drawn), the Potency was “inactive”.
In the case of COC[C@H]1CCCN1C(=O)[C@@H](C)C1CC[C@@]2(C)CC[C@H](NC(=O)CC(C)(C)C)[C@@H](C)[C@@H]2[C@H]1O (stereo partly drawn), the Potency is reported as “inactive”.
In the case of CN(C)c1ccc(-c2nnnn2[C@H]2CO[C@H]3[C@@H]2OC[C@@H]3NS(=O)(=O)c2ccc3ccccc3c2)cc1, the Potency is reported as “inactive”.
With COCCNS(=O)(=O)c1cc(C(=O)O)cc(-c2ccc(OC)c(F)c2)c1 the Potency was “inactive”.
For COc1cccc(NC(=O)N[C@H](C)c2onc(-c3ccc(F)cc3)c2C(=O)O)c1, the Potency was “inactive”.
